Sampled rows, rich in hits. Any-hit rate of the full collection: about 4%.
TROY signal inh: inhibitors of TROY-dependent NF-kB signaling. hit rate 0.98% among 360,000. Q293 LMP1-TROYcd NF-kB luciferase reporter, 4 h. AID 1347056. inhibition, % at 10 µM;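 active means compounds whose plate-normalised and pattern-corrected inhibition of the luciferase reporter signal at the single screening dose is 50% or more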
KKLEB tox: counter-screen for CF NF-kB inhibitors: cytotoxicity | KKLEB CF airway cells viability, ATPlite luminescence, overnight; active compounds read low; cells stimulated with P. aeruginosa culture filtrate | activity change (cytotoxicity), % at 5 µM | hit rate 0.36% among 360,000;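 active means corrected activity change at or below -50% at 5 µM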
HIF-2a block: inhibitors of HIF-2a. 786-0 RCC cells HIF-2a reporter, luciferase luminescence, overnight. inhibition, % at 18.8 µM. hit rate 0.72% among 360,000;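 active means inhibition of the luminescence signal of 40% or more relative to plate controls, in a single-dose primary screen at 18.75 µM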
TWEAK-Fn14 inh: inhibitors of TWEAK-Fn14 interaction signaling | TWEAK-stimulated Fn14 reporter cells, luciferase luminescence, 8 h | inhibition, % at 10 µM | hit rate 2% among 360,000 | AID 1159606; in the data active means inhibition above about 50%
CF NFkB block: inhibitors of cystic fibrosis induced NF-kB; KKLEB NF-kB-GFP reporter, PAF-induced, GFP fluorescence overnight; inhibition, % at 5 µM; hit rate 0.86% among 360,000; AID 588850;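 active means at least 50% inhibition at 5 µM, scaled per plate between neutral and stimulator controls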;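 further: PAF is a Pseudomonas aeruginosa culture filtrate used as stimulus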
Peg3 prom inh: Peg3 promoter activity inhibition; inhibition, % at 20 µM; hit rate 1.7% among 360,000; HeLa PEG-Prom luciferase reporter, luminescence, overnight;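 active means inhibition of at least 50% at 20 µM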
Numbers stand for hits; i = inactive; nt = no result shown.

SMILES	TROY signal inh	KKLEB tox	HIF-2a block	TWEAK-Fn14 inh	CF NFkB block	Peg3 prom inh
N=c1oc2ccccc2cc1C(=O)NC1CCCCCC1	i	i	i	i	i	i
CN1/C(=C\C(=S)NC(=O)c2cccc(Br)c2)C(C)(C)c2ccccc21	i	i	i	72.4	i	i
c1coc(-c2ccc3nncn3c2)c1	i	i	i	i	i	i
CC(=O)NCN1CCN(CNC(C)=O)CC1	i	i	i	74.1	i	i
O=C(CN1C(=O)CSc2ccc(S(=O)(=O)N3CCOCC3)cc21)NCc1ccc(Cl)cc1	i	i	i	i	i	i
CC1=C(C(=O)N2CCCCCC2)CC(CC(=O)NCCc2ccccn2)C(=O)N1Cc1ccc(F)cc1 (configuration not stated)	i	nt	i	i	nt	nt
COc1ccc(C(C(=O)NC2CCCC2)n2c(Cc3cc(F)cc(F)c3)nc3ccccc32)cc1 (configuration not stated)	nt	nt	i	nt	nt	nt
CCc1ccc(OCCCC(=O)Nc2ccc(S(=O)(=O)Nc3cc(C)nc(C)n3)cc2)cc1	i	i	i	55	i	i
CCCCCn1c(=NC(=O)c2cccnc2)c(C#N)cc2c(=O)n3cccc(C)c3nc21	i	i	i	i	i	56
COC(=O)c1nn(-c2ccc(OC)cc2)c(=O)cc1O	i	i	i	i	i	i
COc1ccc(-c2cc(=O)oc3c(C)c(OC(C)C(C)=O)ccc23)cc1 (configuration not stated)	i	i	i	i	i	52.2
COc1ccc(C2=CSC3=NCCN23)cc1Cl	i	i	i	i	i	i
Cc1ccc(-n2c3c(cc(C(=O)NCC(=O)c4ccccc4)c2=O)C(=O)CCC3)cc1	i	i	i	92.8	i	i
O=C(C[C@@H]1CC[C@@H]2[C@H](COC[C@H](O)CN2C(=O)Nc2ccc(F)cc2)O1)NCCc1ccncc1	nt	nt	i	nt	nt	nt
CC(=O)OCC(=O)C1(O)CCC2C3CC(C)C4=CC(=O)C=CC4(C)C3(F)C(O)CC21C (configuration not stated)	i	i	i	i	80	i
Cc1cc(C)c(NC(=O)CSc2nc3ccc(NC(=O)CSc4nnnn4Cc4ccccc4)cc3s2)c(C)c1	i	i	i	i	i	i
C=CC(=O)Nc1cccc(N(C)c2ccnc(Nc3ccc(N4CCN(C)CC4)cc3)n2)c1	i	i	i	i	61.0	i
CCc1ccccc1CC1CN(Cc2ccccc2)Cc2ccccc2N1c1ccc(OC)cc1 (configuration not stated)	nt	nt	i	nt	nt	nt
c1ccc(-c2cc3nc(NCc4cccs4)nc(NCc4ccc5occc5c4)c3s2)cc1	i	i	i	i	i	64
COc1cc(-c2noc(C)c2-c2ccc(N(C)C)nc2)cc(OC)c1OC	i	i	i	i	i	i
Cc1cccn2c(=O)nc(SCC(=O)NCc3ccc(F)cc3)nc12	i	i	i	i	i	i
COc1cc(C)c(CN2CCC(Cc3ccccc3)CC2)cc1C	i	i	i	i	i	i
COc1ccc(C2CC=C(C(C)=O)CN2S(=O)(=O)c2ccccc2)cc1 (configuration not stated)	i	i	i	i	i	i
Cc1cc(CC(C)C)n(-c2nc3ccccc3c(=O)n2OCC(N)=O)n1	52.8	i	i	i	i	i
CC(=O)N(C(C)=O)c1ncc2c([nH]c3ccccc32)c1C#N	54	i	i	55	90	i
SMILES	TROY signal inh	KKLEB tox	HIF-2a block	TWEAK-Fn14 inh	CF NFkB block	Peg3 prom inh
C[C@H]1CN([C@@H](C)CO)S(=O)(=O)c2ccc(C#CC3(O)CCCC3)cc2O[C@@H]1CN(C)C(=O)Cc1cccnc1	i	i	i	i	i	i
CC(C)c1cccc(C(C)C)c1OC(=O)[C@H]1OC(c2ccc(Br)cc2)=C[C@@H]1c1ccc(Br)cc1	i	i	i	i	i	i
COc1ccc(C(=O)/C=C/C(=O)N(Cc2ccc(F)cc2)C(C(=O)NC2CCCCC2)c2ccncc2)c(O)c1 (configuration not stated)	i	i	i	i	i	i
COc1ccc(-c2cc(C(=O)Nc3sc4c(c3C#N)CCCC4)c3ccccc3n2)cc1	i	i	i	i	i	i
Cn1ccc2c(-c3ccc(F)cc3F)cc3c(c21)C1CCC3C1 (configuration not stated)	i	i	i	i	i	i
CC1CCN(CCCNC(=O)c2cc3c(s2)-c2ccccc2OC3)CC1	i	i	i	i	i	62
C#CCn1c(=NC(=O)c2ccc(S(=O)(=O)N3CCc4ccccc4C3)cc2)sc2cc(S(N)(=O)=O)ccc21	i	-53	i	i	52	103
Cc1ccc2nc(-c3ccc(-c4cccc(Cl)c4)cc3)c(NCc3ccccc3)n2c1	i	i	i	i	i	i
O=C(CCl)N(C/C=C/c1ccccc1)c1ccc2c(c1)OCCO2	i	-99.7	i	60.4	91.9	i
CC(C(=O)N1CCc2ccccc21)N1CCN(S(=O)(=O)c2cccc(C(F)(F)F)c2)CC1 (configuration not stated)	i	i	i	i	i	i
CSc1cccc(CN2CCC(CO)(Cc3cccc(C(F)(F)F)c3)CC2)c1	i	i	i	i	i	52.2
O=C(Nc1cc(S(=O)(=O)N2CCOCC2)ccc1N1CCCCC1)c1cc(-c2ccccn2)nc2ccccc12	i	i	i	i	i	i
Cc1cc(C(=O)CSc2nnnn2C)c(C)n1-c1ccc2c(c1)OCCO2	52	i	i	i	i	i
Cc1ccc2nc(-c3ccc(NC(=O)CN(c4ccccc4C)S(C)(=O)=O)cc3)sc2c1	i	i	i	53.3	i	i
COc1ccccc1NC(=O)CSc1ccc(-c2cccs2)nn1	i	i	i	53	i	i
O=C(Nc1ccc(Cl)cc1)Nc1cccc2nsnc12	i	i	i	56	i	i
CC(=O)c1ccc(Nc2nc(N3CCOCC3)nc(N3CCOCC3)n2)cc1	i	i	i	83	i	i
COc1ccc(CC(=O)N(C)Cc2ccc(OC(F)F)cc2)cc1S(=O)(=O)N1CCOCC1	i	i	i	i	i	i
CN(Cc1ccccc1)C(=O)c1ccc(Nc2nc(C(N)Cc3ccc(C(F)(F)F)cc3)cs2)nc1 (configuration not stated)	i	i	i	i	i	95
CC(C)C[C@@H]1CN(CCCC[C@H]2CNC(=O)C(=O)N2CCC2CCCCC2)C(=O)C(=O)N1CCC1CCCCC1	i	nt	i	60.7	nt	nt
O=C(/C=C/c1ccccc1)CCN1CCCCC1	i	i	i	i	i	105
CC1CC(C)CN(c2ncnc3c2cnn3-c2ccc(Cl)cc2)C1 (configuration not stated)	78	i	i	77	i	i
CCCc1[nH]nc2c1C(c1cn[nH]c1-c1ccc(F)cc1)C(C#N)=C(N)O2 (configuration not stated)	i	i	i	54	i	i
CC(Oc1coc(CN2CCN(C(=O)c3ccco3)CC2)cc1=O)c1ccccc1 (configuration not stated)	i	i	i	i	i	i

Screening data deposited in PubChem by Sanford-Burnham Center for Chemical Genomics.
